# Measured values from the supplement of paper PMC8728848.
# This excerpt belongs to a sample that is enriched for the strongest signals.
# Key:
# Test in all cases: glycan array binding signal (z-score within array); higher = stronger binding
# Settings in all cases: glycan notation: IUPAC condensed, linker removed
# [1] = biological target: Fuc(a1-2)Gal(b1-3)GlcNAc
# In short: (§1)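 Columns mapping to the same glycan were averaged after glycan names were converted to IUPAC-condensed notation. The data come from 3228 arrays in the Consortium for Functional Glycomics database, limited to those with an available protein sequence. Binding is reported as a within-array Z-score averaged across arrays of one protein sequence and across linkers.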
# [2] = biological target: Fuc(a1-2)Gal(b1-4)Glc
# In short: as §1
# [3] = biological target: Fuc(a1-2)Gal(b1-4)GlcNAc
# In short: as §1
# [4] = biological target: Fuc(a1-2)Gal(b1-4)GlcNAc(b1-2)Man(a1-3)[Fuc(a1-2)Gal(b1-4)GlcNAc(b1-2)Man(a1-6)]Man(b1-4)GlcNAc(b1-4)GlcNAc
# In short: as §1
# [5] = biological target: Fuc(a1-2)Gal(b1-4)GlcNAc(b1-3)Gal(b1-4)GlcNAc
# In short: as §1
# [6] = biological target: Fuc(a1-2)Gal(b1-4)GlcNAc(b1-3)[Fuc(a1-3)[Gal(b1-4)]GlcNAc(b1-6)]Gal(b1-4)Glc
# In short: as §1
# [7] = biological target: Fuc(a1-2)Gal(b1-4)[Fuc(a1-3)]GlcNAc
# In short: as §1
# [8] = biological target: Fuc(a1-2)Gal(b1-4)[Fuc(a1-3)]GlcNAc(b1-3)Gal(b1-4)[Fuc(a1-3)]GlcNAc(b1-3)Gal(b1-4)[Fuc(a1-3)]GlcNAc
# In short: as §1
# [9] = biological target: Fuc(a1-2)[Gal(a1-3)]Gal(b1-4)[Fuc(a1-3)]Glc
# In short: as §1
# [10] = biological target: Fuc(a1-2)[Gal(a1-3)]Gal(b1-4)[Fuc(a1-3)]GlcNAc
# In short: as §1
# [11] = biological target: Fuc(a1-2)[GalNAc(a1-3)]Gal(b1-3)GlcNAc(b1-6)GalNAc
# In short: as §1
# [12] = biological target: Fuc(a1-2)[GalNAc(a1-3)]Gal(b1-4)GlcNAc
# In short: as §1
# [13] = biological target: Fuc(a1-2)[GalNAc(a1-3)]Gal(b1-4)GlcNAc(b1-2)Man(a1-3)[Fuc(a1-2)[GalNAc(a1-3)]Gal(b1-4)GlcNAc(b1-2)Man(a1-6)]Man(b1-4)GlcNAc(b1-4)GlcNAc
# In short: as §1
# [14] = biological target: Fuc(a1-3)[Gal(b1-4)]GlcNAc(b1-2)Man(a1-3)[Fuc(a1-3)[Gal(b1-4)]GlcNAc(b1-2)Man(a1-6)]Man(b1-4)GlcNAc(b1-4)[Fuc(a1-6)]GlcNAc
# In short: as §1
# [15] = biological target: Gal(a1-3)Gal(b1-3)GlcNAc(b1-2)Man
# In short: as §1
# [16] = biological target: Gal(b1-3)GlcNAc(a1-3)Gal(b1-4)GlcNAc
# In short: as §1
# [17] = biological target: Gal(b1-3)GlcNAc(b1-2)Man
# In short: as §1
# [18] = biological target: Gal(b1-3)[Neu5Ac(a2-6)]GlcNAc(b1-4)Gal(b1-4)Glc
# In short: as §1
# [19] = biological target: Gal(b1-4)GlcNAc(b1-3)GalNAc
# In short: as §1
# [20] = biological target: Gal3S6S(b1-4)GlcNAc
# In short: as §1
# [21] = biological target: Gal6S(b1-3)GlcNAc
# In short: as §1
# [22] = biological target: Gal6S(b1-4)Glc
# In short: as §1
# [23] = biological target: GalNAc(b1-3)GalNAc
# In short: as §1
# [24] = biological target: Glc(b1-4)Glc
# In short: as §1
# [25] = biological target: GlcA(b1-3)GlcNAc
# In short: as §1
# [26] = biological target: GlcNAc(a1-4)Gal(b1-3)GlcNAc
# In short: as §1
# [27] = biological target: GlcNAc(b1-3)Gal(b1-4)GlcNAc(b1-3)Gal(b1-4)GlcNAc(b1-2)Man(a1-3)[GlcNAc(b1-3)Gal(b1-4)GlcNAc(b1-3)Gal(b1-4)GlcNAc(b1-2)Man(a1-6)]Man(b1-4)GlcNAc(b1-4)[Fuc(a1-6)]GlcNAc
# In short: as §1
# [28] = biological target: GlcNAc(b1-3)Gal(b1-4)GlcNAc(b1-3)Gal(b1-4)GlcNAc(b1-3)Gal(b1-4)GlcNAc(b1-3)Gal(b1-4)GlcNAc(b1-2)Man(a1-3)[GlcNAc(b1-3)Gal(b1-4)GlcNAc(b1-3)Gal(b1-4)GlcNAc(b1-3)Gal(b1-4)GlcNAc(b1-3)Gal(b1-4)GlcNAc(b1-2)Man(a1-6)]Man(b1-4)GlcNAc(b1-4)[Fuc(a1-6)]GlcNAc
# In short: as §1
# [29] = biological target: Kdn(a2-3)Gal(b1-3)GlcNAc
# In short: as §1
# [30] = biological target: Neu5Ac(a2-3)Gal(b1-3)GalNAc
# In short: as §1
# [31] = biological target: Neu5Ac(a2-3)Gal(b1-3)GalNAc(b1-4)[Neu5Ac(a2-8)Neu5Ac(a2-3)]Gal(b1-4)Glc
# In short: as §1
# [32] = biological target: Neu5Ac(a2-3)Gal(b1-3)GlcNAc
# In short: as §1
# [33] = biological target: Neu5Ac(a2-3)Gal(b1-3)GlcNAc(b1-2)[Neu5Ac(a2-3)Gal(b1-3)GlcNAc(b1-4)]Man(a1-6)[Neu5Ac(a2-3)Gal(b1-3)GlcNAc(b1-2)Man(a1-3)]Man(b1-4)GlcNAc(b1-4)GlcNAc
# In short: as §1
# [34] = biological target: Neu5Ac(a2-3)Gal(b1-3)GlcNAc(b1-3)Gal(b1-4)GlcNAc
# In short: as §1
# [35] = biological target: Neu5Ac(a2-3)Gal(b1-3)[Fuc(a1-4)]GlcNAc
# In short: as §1
# [36] = biological target: Neu5Ac(a2-3)Gal(b1-3)[Fuc(a1-4)]GlcNAc(b1-3)Gal(b1-3)[Fuc(a1-4)]GlcNAc
# In short: as §1
# [37] = biological target: Neu5Ac(a2-3)Gal(b1-3)[Fuc(a1-4)]GlcNAc(b1-3)Gal(b1-4)[Fuc(a1-3)]GlcNAc
# In short: as §1
# [38] = biological target: Neu5Ac(a2-3)Gal(b1-3)]Neu5Ac(a2-3)Gal(b1-4)]GlcNAc
# In short: as §1
# [39] = biological target: Neu5Ac(a2-3)Gal(b1-4)GlcNAc(b1-2)Man(a1-3)[Neu5Ac(a2-3)Gal(b1-4)GlcNAc(b1-2)Man(a1-6)]Man(b1-4)GlcNAc(b1-4)GlcNAc
# In short: as §1
# [40] = biological target: Neu5Ac(a2-3)Gal(b1-4)GlcNAc(b1-3)Gal(b1-4)GlcNAc
# In short: as §1
# [41] = biological target: Neu5Ac(a2-3)Gal(b1-4)GlcNAc6S
# In short: as §1
# [42] = biological target: Neu5Ac(a2-3)Gal(b1-4)[Fuc(a1-3)]GlcNAc(b1-3)Gal
# In short: as §1
# [43] = biological target: Neu5Ac(a2-3)Gal6S(b1-4)GlcNAc
# In short: as §1
# [44] = biological target: Neu5Ac(a2-3)Gal6S(b1-4)[Fuc(a1-3)]GlcNAc
# In short: as §1
# [45] = biological target: Neu5Ac(a2-3)GalNAc(b1-4)GlcNAc
# In short: as §1
# [46] = biological target: Neu5Ac(a2-6)Gal(b1-4)GlcNAc(b1-3)Gal(b1-4)GlcNAc(b1-6)[Gal(b1-3)]GalNAc
# In short: as §1
# [47] = biological target: Neu5Ac(a2-6)Gal(b1-4)GlcNAc(b1-6)[Gal(b1-3)GlcNAc(b1-3)]Gal(b1-4)Glc
# In short: as §1
# [48] = biological target: Neu5Ac(a2-8)Neu5Ac
# In short: as §1
# [49] = biological target: Neu5Ac(a2-8)Neu5Ac(a2-3)Gal(b1-3)GalNAc(b1-4)[Neu5Ac(a2-3)]Gal(b1-4)Glc
# In short: as §1
# [50] = biological target: Neu5Ac(a2-8)Neu5Ac(a2-8)Neu5Ac
# In short: as §1
# [51] = biological target: Neu5Ac(a2-8)Neu5Ac(a2-8)Neu5Ac(a2-8)Neu5Ac(a2-3)[GalNAc(b1-4)]Gal(b1-4)Glc
# In short: as §1
# [52] = biological target: Neu5Gc(a2-3)Gal(b1-4)GlcNAc(b1-3)Gal(b1-4)GlcNAc(b1-2)Man(a1-3)[Neu5Gc(a2-3)Gal(b1-4)GlcNAc(b1-3)Gal(b1-4)GlcNAc(b1-2)Man(a1-6)]Man(b1-4)GlcNAc(b1-4)GlcNAc
# In short: as §1
# [53] = biological target: Neu5Gc(a2-6)Gal(b1-4)GlcNAc
# In short: as §1
binder,measurement,setting,value
CBM40 CPF071 (Clostridium perfringens) (protein) MAHHHHHHVGTGSNDDDDKSPDPMLSSLGEYKDINLESSNASNITYDLEKYKNLDEGTIVVRFNSKDSKIQSLLGISNSKTKNGYFNFYVTNSRVGFELRNQKNEGNTQNGTENLVHMYKDVALNDGDNTVALKIEKNKGYKLFLNGKMIKEVKDTNTKFLNNIENLDSAFIGKTNRYGQSNEYNFKGNIGFMNIYNEPLGDDYLLSKTGETK,glycan array binding signal (z-score),[1],-0.384
same,glycan array binding signal (z-score),[2],-0.55
same,glycan array binding signal (z-score),[3],-0.027
same,glycan array binding signal (z-score),[4],-0.22
same,glycan array binding signal (z-score),[5],0.231
same,glycan array binding signal (z-score),[6],2.74
same,glycan array binding signal (z-score),[7],0.074
same,glycan array binding signal (z-score),[8],0.635
same,glycan array binding signal (z-score),[9],-0.299
same,glycan array binding signal (z-score),[10],-0.541
same,glycan array binding signal (z-score),[11],0.171
same,glycan array binding signal (z-score),[12],-0.116
same,glycan array binding signal (z-score),[13],-0.216
same,glycan array binding signal (z-score),[14],-0.443
same,glycan array binding signal (z-score),[15],0.599
same,glycan array binding signal (z-score),[16],-0.517
same,glycan array binding signal (z-score),[17],-0.631
same,glycan array binding signal (z-score),[18],-0.087
same,glycan array binding signal (z-score),[19],-0.419
same,glycan array binding signal (z-score),[20],-0.144
same,glycan array binding signal (z-score),[21],-0.48
same,glycan array binding signal (z-score),[22],-0.246
same,glycan array binding signal (z-score),[23],0.09
same,glycan array binding signal (z-score),[24],2.37
same,glycan array binding signal (z-score),[25],0.262
same,glycan array binding signal (z-score),[26],-0.341
same,glycan array binding signal (z-score),[27],-0.411
same,glycan array binding signal (z-score),[28],-0.108
same,glycan array binding signal (z-score),[29],-0.464
same,glycan array binding signal (z-score),[30],-0.019
same,glycan array binding signal (z-score),[31],-0.469
same,glycan array binding signal (z-score),[32],0.994
same,glycan array binding signal (z-score),[33],2.77
same,glycan array binding signal (z-score),[34],-0.328
same,glycan array binding signal (z-score),[35],2.38
same,glycan array binding signal (z-score),[36],0.256
same,glycan array binding signal (z-score),[37],1.09
same,glycan array binding signal (z-score),[38],10.7
same,glycan array binding signal (z-score),[39],-0.305
same,glycan array binding signal (z-score),[40],1.96
same,glycan array binding signal (z-score),[41],5.07
same,glycan array binding signal (z-score),[42],1.97
same,glycan array binding signal (z-score),[43],16.3
same,glycan array binding signal (z-score),[44],5.09
same,glycan array binding signal (z-score),[45],0.216
same,glycan array binding signal (z-score),[46],0.025
same,glycan array binding signal (z-score),[47],-0.069
same,glycan array binding signal (z-score),[48],0.538
same,glycan array binding signal (z-score),[49],-0.205
same,glycan array binding signal (z-score),[50],-0.128
same,glycan array binding signal (z-score),[51],-0.358
same,glycan array binding signal (z-score),[52],2.46
same,glycan array binding signal (z-score),[53],-0.336
